Only some compounds are listed: those with a hit (about 12% of all), similar ones and a draw of the others.
JMJD2A Tudor: blocks the human JMJD2A Tudor domain. hit rate 4.4% among 390,000. O75164. Potency, µM (top dose mostly 114 µM), actives largely listed as inhibitors. AlphaScreen JMJD2A-Tudor / H3K4me3 peptide binding; further: nearly all actives have a fitted effect of over 50% in size
BAZ2B inh: BAZ2B (human) inhibition; Q9UIF8; AlphaScreen BAZ2B-H3K14Ac peptide displacement; Potency, µM (series often up to 114 µM), usual class: inhibitors; hit rate 4.4% among 360,000; further: nearly all actives have a fitted effect of over 60% in size
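BAZ2B 50 nM plus b-H3(5-23)K14Ac 50 nM, PBS pH 7.4/0.01% Tween-20, 30 min RT; compound added (max 110 uM), 30 min RT; streptavidin donor/Ni-chelate acceptor beads 10 ug/mL final, 20 min dark; AlphaScreen read.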
L3MBTL1 block: blocks human L3MBTL1. AlphaScreen L3MBTL1–H3K9me1 peptide binding. Potency, µM (highest dose often 57.1 µM), actives largely listed as inhibitors. hit rate 0.66% among 230,000. AID 485360; further: nearly all actives have a fitted effect of over 60% in size
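Read-out is AlphaScreen signal from streptavidin donor and nickel chelate acceptor beads (10 ug/mL final each) bridging L3MBTL1 (50 nM) and biotinylated K9-monomethylated H3(1-15) peptide (75 nM), after 30 min compound exposure at room temperature.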
HP1b binding inh: blocks HP1-beta chromodomain binding to methylated histone tails; P83916; AlphaScreen HP1-beta / biotin-H3K9me3 peptide binding; Potency, µM (top dose mostly 114 µM), usual class: inhibitors; hit rate 0.56% among 390,000; further: nearly all actives have a fitted effect of over 70% in size
Target sequence (P83916 whole entry, looked up): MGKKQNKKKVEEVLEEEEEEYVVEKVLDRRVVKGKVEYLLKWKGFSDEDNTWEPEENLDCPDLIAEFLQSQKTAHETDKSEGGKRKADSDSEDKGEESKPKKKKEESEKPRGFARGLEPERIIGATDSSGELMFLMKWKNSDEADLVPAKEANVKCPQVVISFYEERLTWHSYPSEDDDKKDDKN
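HP1-beta protein (50 nM final) preincubated 30 min at room temperature with biotinylated H3(1-18)K9me3 peptide (50 nM) in PBS pH 7.4, 0.01% Tween-20, then compound added for 30 min. AlphaScreen streptavidin donor/nickel chelate acceptor beads (10 ug/mL final), 30 min dark, luminescence read.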
G9a block: inhibitors of human histone lysine methyltransferase G9a. hit rate 8.8% among 350,000. Q96KQ7. G9a H3K9 monomethylation, AlphaScreen, 2 h. AID 504332. Potency, µM (doses to about 102 µM), usual class: inhibitors; further: nearly all actives have a fitted effect of over 75% in size
Target sequence (Q96KQ7 913-1193 limits assumed): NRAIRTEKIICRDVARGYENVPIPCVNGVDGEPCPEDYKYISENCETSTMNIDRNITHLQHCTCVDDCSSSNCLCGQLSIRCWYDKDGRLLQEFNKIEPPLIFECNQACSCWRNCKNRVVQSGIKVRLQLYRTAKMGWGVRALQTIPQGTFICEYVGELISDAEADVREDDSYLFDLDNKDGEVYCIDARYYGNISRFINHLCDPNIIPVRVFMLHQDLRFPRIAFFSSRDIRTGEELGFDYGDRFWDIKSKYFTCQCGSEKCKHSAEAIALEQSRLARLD
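Quantitative HTS format: methyltransferase activity on a biotin-tagged H3K9 peptide is measured by AlphaScreen, using a rabbit anti-monomethyl-H3K9 antibody with streptavidin donor and anti-IgG acceptor beads. Final levels are 20 nM enzyme, 500 nM peptide, 20 uM SAM; 2 h RT.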
Sfp inh: inhibitors of Bacillus subtilis Sfp phosphopantetheinyl transferase | AID 1490 | Biochemical Sfp PPTase activity, qHTS | Potency, µM, actives largely listed as inhibitors | hit rate 3.5% among 310,000;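 further: the enzyme is Sfp with the accession as filed and its product quenches rhodamine fluorescence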
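After 15 min at room temperature with compound, 15 nM Sfp received 5 uM rhodamine-CoA plus 12.5 uM BHQ-2-ybbR (50 mM Hepes pH 7.6, 10 mM MgCl2). Rate came from the fluorescence difference over 30 min, ex 525/em 598 nm.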
Hits are given with their value; n = inactive; u = inconclusive; x = no result given; ! = not confirmed by another sample; [ ] = dose if it differs, or a comment. The call rests on the fitted dose curve; in most records, active means well fitted curve in the direction sought with a large enough effect; inconclusive means small, poorly fitted or top-dose-only effect, or another doubt; inactive means no such curve, though single readings can be large; an effect the other way counts as inactive or inconclusive.

SMILES	JMJD2A Tudor	BAZ2B inh	L3MBTL1 block	HP1b binding inh	G9a block	Sfp inh
COc1ccccc1OCC(=O)Nc1cc2c(cc1C(=O)O)OCCCO2	79.4µM	n	x	n	7.94µM	79.4µM
O=C(CSc1ncnc2ccccc12)c1ccco1	u	n	x	u	12.6µM	20µM
CCCc1nc2nc(C)c(NS(=O)(=O)c3ccc4c(c3)CCCC4)c(=O)n2[nH]1	n	n	x	n	n	n
CC(Nc1ccc2c(c1)OCCO2)C(=O)N1CCc2ccccc21 (stereo unspecified)	u	45µM	n	n	u	n
COC(=O)c1ccc2c(=O)n(CCN3CCOCC3)c(=S)[nH]c2c1	56µM	n	n[11.4 µM]	n	n[12.7 µM]	n
CCOC(=O)C1=CN(Cc2ccco2)S(=O)(=O)N(C)C1c1ccc(F)c(Cl)c1 (stereo unspecified)	n	x	n	n	x	x
Cc1nn(S(=O)(=O)c2ccc(Br)cc2)c(C)c1S(=O)(=O)N1CCOCC1	n	u	x	n	40µM	n
CC(C)C[C@H](N)C(=O)N[C@H](C(=O)N[C@@H](CCCN=C(N)N)C(=O)N[C@H](CS)C(=O)NCC(=O)N[C@@H](CCCCN)C(=O)N[C@@H](Cc1cnc[nH]1)C(=O)N[C@@H](CO)C(=O)N[C@@H](CCCN=C(N)N)C(=O)O)C(C)C	x	x	x	x	x	n
CN(C)CCN(C(=O)CCc1ccccc1)c1nc2c(F)cc(F)cc2s1	n	x	x	n	50.1µM	n
Cc1cc(C)nc(N/N=C/c2ccccc2OCC(=O)O)n1	2.51µM	n	x	n	n[2.33 µM]	6.31µM
COc1cc(/C=N/Nc2nc3ccccc3s2)cc([N+](=O)[O-])c1O	40µM	35µM	n	u	32µM	u
CCN(CC)S(=O)(=O)c1cccc2cccnc12	n	n	x	n	n	n
Cc1ccc(S(=O)(=O)N2CCc3c2cc([N+](=O)[O-])cc3[N+](=O)[O-])cc1	32µM	u	x	u	n[2.33 µM]	n
CCc1sc(-c2cc3cccc(OC)c3oc2=O)nc1-c1ccccc1	n	x	x	n	x	x
COc1ccc(-n2c(SCC(=O)N3CCOCC3)nnc2C(C)N2CCCCC2)cc1 (stereo unspecified)	n[11.4 µM]	n	x	n	n[12.7 µM]	n
CN(C(=O)N1CCN(c2ccccn2)CC1)c1ccccc1	n	n	n	n	n	n
COc1cc([C@@H]2c3cc4c(cc3C(OC3OC5COC(C)OC5C(O)C3O)C3COC(=O)[C@@H]32)OCO4)cc(OC)c1O (stereo partly specified)	x	x	x	x	x	n
COc1cc(-c2ccc3ncnc(NCc4cccs4)c3c2)cc(OC)c1OC	n	x	x	x	x	x
Cc1ccc(-c2ccc(=O)n(CC(=O)NCCc3ccc(Cl)cc3)n2)cc1	89.1µM	n	x	n	n	x
O=C(Nc1ccccc1)[C@@H]1CC=C[C@@H]2CCN(Cc3ccc(Cl)c(Cl)c3)C(=O)[C@@H]21	n	x	x	n	x	x
O=C(CCS(=O)(=O)c1cccc2nonc12)Nc1ccc(Br)cc1	79µM!	n	x	n	n	n
O=C(C[n+]1cc(-c2ccc(Cl)cc2)n2c1CCC2)Nc1nc(-c2ccc(F)cc2)cs1	n	u	n	n	u	44.7µM
COc1ccc(Nc2nc(NCc3ccco3)nc(N/N=C/c3ccc(O)cc3)n2)cc1	u	22µM	u	n	u	n
CCc1cccc(C)c1NC(=S)NCCc1c(C)[nH]c2ccc(C)cc12	45µM	25µM	n	u	45µM	n
NN/C(=C\[N+](=O)[O-])Nc1ccc(Cl)cc1	u	u	n	n	1.26µM	n
SMILES	JMJD2A Tudor	BAZ2B inh	L3MBTL1 block	HP1b binding inh	G9a block	Sfp inh
Cc1c(NC(=O)Cc2ccc(F)cc2)cccc1-c1nc2cccnc2s1	u	n	x	n	u	x
N#Cc1c(-c2c(Cl)cccc2Cl)noc1/C=C/Nc1ccc(C(=O)O)cc1	n	u	x	n	n	n
Cc1cccc(C)c1NC(=O)COC(=O)[C@@H]1CCCN1C(=O)c1cccs1	n	x	n	n	x	x
Cc1cc(Nc2ccc(Cl)cc2)n2cnnc2n1	n	n	x	n	n	x
C=CCNCCCCOc1ccccc1-c1ccccc1	n	n	n	n	n	n
Cc1ccc(C(=O)COC(=O)C(CC(C)C)NC(=O)C2CCC(C)CC2)cc1 (stereo unspecified)	n	n	x	n	n	x
COC(=O)CSc1nc2cc(OC)ccc2n1C	n	n	n	n	71µM	n
